PubChem BioAssay (EPA / NIEHS)
The source made the active and inactive calls. Rule for the calls: active = hit-call score of the fitted dose curve at least 0.9, where 1 is the maximum; inactive = score below 0.9.

Tests used:
[1] = target: CCAAT/enhancer-binding protein beta (Homo sapiens) (UniProt P17676); assay: ATG_C_EBP_CIS: Attagene CIS-FACTORIAL HepG2 Assay for human CCAAT/Enhancer Binding Protein (C/EBP) beta (AID 2282927); details: HepG2 Attagene cis-factorial transcription factor reporter; actives raise or lower the signal
Outline: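 Endogenous transcription factor activity in human liver HepG2 cells is inferred from induction of a CEBPB-linked reporter mRNA. Exposure lasts 24 h; activity is fitted in both directions relative to DMSO.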

[2] = ATG_CMV_CIS: Attagene CIS-FACTORIAL HepG2 Assay for human CMV (Internal Marker) (AID 2282928); details: HepG2 CMV promoter reporter, transcription factor profiling; actives raise or lower the signal;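 note: endpoint acts as a background internal control marker rather than a target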
Outline: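 Readout: fluorescent reporter cDNA fragments separated by capillary electrophoresis after RT-PCR and HpaI cut. Cells: HepG2 carrying transfected cis-promoter reporter constructs, dosed 24 h. Endpoint serves as background internal-marker control, fit bidirectionally versus DMSO.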

[3] = ATG_DR4_LXR_CIS: Attagene CIS-FACTORIAL HepG2 Assay for human Liver X Receptor (LXR), DR4 submotif (AID 2282929); details: HepG2 Attagene DR4 cis-reporter, mRNA transcription; actives raise or lower the signal
Outline: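 DR4 cis-reporter in HepG2, 24 h exposure. Detection: RT-PCR, 6-FAM labelling, CE fragment analysis. Endpoint fitted bidirectionally, DMSO = baseline.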

[4] = target: Aryl hydrocarbon receptor (Homo sapiens) (UniProt P35869); assay: ATG_Ahr_CIS: Attagene CIS-FACTORIAL HepG2 Assay for human Aryl Hydrocarbon Receptor (Ahr) (AID 2282930); details: HepG2 AhR cis-factorial reporter transcription; actives raise or lower the signal
Outline: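 Transient MRTU transfection of HepG2 → 24 h compound exposure → total RNA, oligo(dT) RT → PCR, 6-FAM extension, HpaI cut → CE fluorescence. DMSO = baseline; bidirectional curve fit.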

[5] = ATG_AP_1_CIS: Attagene CIS-FACTORIAL HepG2 Assay for human Activator Protein 1 (AP-1) (AID 2282931); details: HepG2 Attagene cis-factorial AP-1 reporter mRNA; actives raise or lower the signal
Outline: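 Cis-regulated reporter units transiently expressed in HepG2 report endogenous transcription-factor activity. Signal: reporter mRNA at 24 h, via RT-PCR and fluorescent capillary electrophoresis. Endpoint derived by bidirectional fitting, DMSO as negative control.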

[6] = ATG_AP_2_CIS: Attagene CIS-FACTORIAL HepG2 Assay for human Activator Protein 2 (AP-2) (AID 2282932); details: HepG2 AP-2 cis-reporter, Attagene transcription factor profiling; actives raise or lower the signal
Outline: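 Transiently transfected HepG2 cells are exposed to chemical for 24 h. Reporter transcripts are then measured as fluorescence following RT-PCR and capillary separation, and gain- or loss-of-signal is fitted relative to DMSO.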

[7] = ATG_BRE_CIS: Attagene CIS-FACTORIAL HepG2 Assay for human Bone Morphogenetic Protein (BMP) Response Element (BRE) (AID 2282933); details: HepG2 BMP response element reporter, Attagene transcription factor profiling; actives raise or lower the signal
Outline: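 Read-out: reporter mRNA induction quantified by RT-PCR and capillary electrophoresis after 24 h chemical exposure of transfected HepG2 cells. Endogenous factor activity on the BMP response element; gain or loss fitted against DMSO baseline.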

[8] = target: Retinoic acid receptor alpha (Homo sapiens) (UniProt P10276); assay: ATG_DR5_RAR_CIS: Attagene CIS-FACTORIAL HepG2 Assay for human Retinoic Acid Receptor Alpha (RARE), DR5 submotif (AID 2282934); details: HepG2 Attagene cis-factorial RARE DR5 reporter, mRNA; actives raise or lower the signal
Outline: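 Transient MRTU transfection of HepG2; 24 h compound treatment; TriZol RNA, oligo(dT) RT, PCR, FAM labelling, capillary electrophoresis. Bidirectional fit vs DMSO. Endogenous TF activity at DR5 RARE.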

[9] = ATG_E_Box_CIS: Attagene CIS-FACTORIAL HepG2 Assay for human Enhancer Box (E-box) (AID 2282936); details: HepG2 E-box cis-reporter transcription, actives raise or lower the signal
Outline: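 Fluorescent reporter fragments separated by capillary electrophoresis gave the signal; mRNA came from HepG2 cells transfected with cis-element reporters and treated 24 h. Curves fitted bidirectionally relative to DMSO controls.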

[10] = ATG_M_61_CIS: Attagene CIS-FACTORIAL HepG2 Assay for M61 Transcription Factor (Internal Marker) (AID 2282937); details: HepG2 Attagene CIS-FACTORIAL M61 internal marker reporter; actives raise or lower the signal
Outline: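 Background-control endpoint: HepG2 cells with cis-regulated reporter constructs, 24 h exposure, reporter mRNA detected via fluorescent primer extension and capillary electrophoresis; values from bidirectional fitting with DMSO baseline.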

[11] = ATG_EGR_CIS: Attagene CIS-FACTORIAL HepG2 Assay for human Early Growth Response 1 (EGR1) (AID 2282938); details: HepG2 Attagene CIS-FACTORIAL EGR reporter mRNA; actives raise or lower the signal
Outline: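 Endpoint derived by bidirectional fitting versus DMSO vehicle. Method: cis-promoter reporter units transfected into HepG2, 24 h dosing, RNA isolation, RT-PCR with 6-FAM primer extension and HpaI digestion, then capillary electrophoresis fluorescence detection.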

[12] = ATG_M_19_CIS: Attagene CIS-FACTORIAL HepG2 Assay for M19 Transcription Factor (Internal Marker) (AID 2282939); details: HepG2 Attagene CIS-FACTORIAL M19 internal marker reporter; actives raise or lower the signal
Outline: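 Readout: fluorescent reporter-transcript fragments by capillary electrophoresis after RT-PCR. Human HepG2 liver cells carried transfected MRTU constructs reporting endogenous transcription-factor activity; exposure 24 h. Gain or loss of signal fitted relative to DMSO.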

[13] = ATG_Ets_CIS: Attagene CIS-FACTORIAL HepG2 Assay for human Erythroblast Transformation Specific (ETS) (AID 2282941); details: HepG2 ETS cis-reporter transcription, actives raise or lower the signal
Outline: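 RT-PCR/capillary electrophoresis fluorescence read-out of reporter mRNA; HepG2 transient multi-reporter transfection; 24 h compound exposure; gain or loss of signal fitted bidirectionally relative to DMSO.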

[14] = target: Hepatocyte nuclear factor 3-beta (Homo sapiens) (UniProt Q9Y261); assay: ATG_FoxA2_CIS: Attagene CIS-FACTORIAL HepG2 Assay for human Forkhead box A2 (FOXA2) (AID 2282942); details: HepG2 cis-reporter transcription factor activity, 24 h; actives raise or lower the signal
Outline: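 Measured: reporter mRNA induction or loss in HepG2 transiently carrying multiple cis-regulated reporter units, 24 h after dosing. Quantified by RT-PCR plus capillary electrophoresis, normalised to DMSO.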

[15] = ATG_FoxO_CIS: Attagene CIS-FACTORIAL HepG2 Assay for human Forkhead box O (FoxO) (AID 2282943); details: HepG2 Attagene cis-reporter, FoxO element, mRNA; actives raise or lower the signal
Outline: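 HepG2, transient MRTU transfection (cis element, endogenous TFs). Dose 24 h. TriZol RNA → oligo(dT) RT → PCR → 6-FAM primer extension → HpaI cut → CE. Gain/loss vs DMSO.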

[16] = ATG_GATA_CIS: Attagene CIS-FACTORIAL HepG2 Assay for human GATA Binding Protein (AID 2282944); details: HepG2 GATA cis-element reporter, Attagene multiplex mRNA; actives raise or lower the signal
Outline: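 Read-out: fluorescent reporter mRNA fragments resolved by capillary electrophoresis after RT-PCR. Human liver HepG2 cells carried transiently transfected cis-regulated reporter constructs; chemicals incubated 24 h; gain or loss of signal fitted relative to DMSO.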

[17] = ATG_GLI_CIS: Attagene CIS-FACTORIAL HepG2 Assay for human Zinc Finger Protein GLI1 (AID 2282945); details: HepG2, Attagene cis-factorial reporter mRNA, GLI element; actives raise or lower the signal
Outline: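 Bidirectional curve fits relative to DMSO, using reporter mRNA levels from RT-PCR plus capillary electrophoresis. Cells were HepG2 transiently carrying cis-regulated reporter constructs, harvested 24 h after dosing.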

[18] = target: Transcription factor E2F1 (Homo sapiens) (UniProt Q01094); assay: ATG_E2F_CIS: Attagene CIS-FACTORIAL HepG2 Assay for human E2F Transcription Factor 1 (AID 2282935); details: HepG2 Attagene cis-reporter, E2F reporter RNA transcripts; actives raise or lower the signal
Outline: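 Fluorescent RT-PCR products, digested with HpaI for 2 h at 37 C, are separated by capillary electrophoresis. Source RNA comes from transfected HepG2 cultures treated for 24 h.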

Measured: AC50

CCAAT/enhancer-binding protein beta (Homo sapiens), sequence (P17676 whole entry, looked up): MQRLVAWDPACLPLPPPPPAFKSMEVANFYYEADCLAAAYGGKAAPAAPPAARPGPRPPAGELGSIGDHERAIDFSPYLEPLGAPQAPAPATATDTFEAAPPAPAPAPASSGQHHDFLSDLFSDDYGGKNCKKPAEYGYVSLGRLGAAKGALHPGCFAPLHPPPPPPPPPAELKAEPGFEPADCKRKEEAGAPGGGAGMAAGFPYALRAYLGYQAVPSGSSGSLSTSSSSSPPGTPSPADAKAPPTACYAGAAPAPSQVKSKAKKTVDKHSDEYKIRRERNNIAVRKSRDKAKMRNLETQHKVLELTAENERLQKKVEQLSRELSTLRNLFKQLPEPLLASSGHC
Hepatocyte nuclear factor 3-beta (Homo sapiens), sequence (Q9Y261 whole entry, looked up): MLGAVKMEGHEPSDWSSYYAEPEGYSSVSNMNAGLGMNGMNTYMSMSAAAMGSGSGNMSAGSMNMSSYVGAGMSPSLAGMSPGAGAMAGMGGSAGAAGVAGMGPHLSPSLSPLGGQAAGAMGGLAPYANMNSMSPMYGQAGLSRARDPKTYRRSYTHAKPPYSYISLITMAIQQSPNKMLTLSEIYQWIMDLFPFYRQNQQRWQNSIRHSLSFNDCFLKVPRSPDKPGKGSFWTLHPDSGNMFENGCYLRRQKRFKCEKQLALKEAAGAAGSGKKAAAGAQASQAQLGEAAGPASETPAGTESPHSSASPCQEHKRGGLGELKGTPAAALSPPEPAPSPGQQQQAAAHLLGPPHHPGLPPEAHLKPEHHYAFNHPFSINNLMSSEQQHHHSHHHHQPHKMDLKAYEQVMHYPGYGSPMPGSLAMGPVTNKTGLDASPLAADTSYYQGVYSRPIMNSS
Transcription factor E2F1 (Homo sapiens), sequence (Q01094 whole entry, looked up): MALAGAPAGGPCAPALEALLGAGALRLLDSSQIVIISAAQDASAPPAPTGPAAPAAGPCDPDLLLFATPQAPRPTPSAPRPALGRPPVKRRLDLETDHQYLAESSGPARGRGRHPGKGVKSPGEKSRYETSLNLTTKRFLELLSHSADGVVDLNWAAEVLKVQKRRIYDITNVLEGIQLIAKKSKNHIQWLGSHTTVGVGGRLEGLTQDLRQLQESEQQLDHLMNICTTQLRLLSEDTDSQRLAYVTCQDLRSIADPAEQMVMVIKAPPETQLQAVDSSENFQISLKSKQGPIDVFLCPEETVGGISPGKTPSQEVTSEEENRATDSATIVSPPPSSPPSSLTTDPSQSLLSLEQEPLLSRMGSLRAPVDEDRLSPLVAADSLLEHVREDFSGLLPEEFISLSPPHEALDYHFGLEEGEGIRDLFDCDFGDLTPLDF
Aryl hydrocarbon receptor (Homo sapiens), sequence (P35869 whole entry, looked up): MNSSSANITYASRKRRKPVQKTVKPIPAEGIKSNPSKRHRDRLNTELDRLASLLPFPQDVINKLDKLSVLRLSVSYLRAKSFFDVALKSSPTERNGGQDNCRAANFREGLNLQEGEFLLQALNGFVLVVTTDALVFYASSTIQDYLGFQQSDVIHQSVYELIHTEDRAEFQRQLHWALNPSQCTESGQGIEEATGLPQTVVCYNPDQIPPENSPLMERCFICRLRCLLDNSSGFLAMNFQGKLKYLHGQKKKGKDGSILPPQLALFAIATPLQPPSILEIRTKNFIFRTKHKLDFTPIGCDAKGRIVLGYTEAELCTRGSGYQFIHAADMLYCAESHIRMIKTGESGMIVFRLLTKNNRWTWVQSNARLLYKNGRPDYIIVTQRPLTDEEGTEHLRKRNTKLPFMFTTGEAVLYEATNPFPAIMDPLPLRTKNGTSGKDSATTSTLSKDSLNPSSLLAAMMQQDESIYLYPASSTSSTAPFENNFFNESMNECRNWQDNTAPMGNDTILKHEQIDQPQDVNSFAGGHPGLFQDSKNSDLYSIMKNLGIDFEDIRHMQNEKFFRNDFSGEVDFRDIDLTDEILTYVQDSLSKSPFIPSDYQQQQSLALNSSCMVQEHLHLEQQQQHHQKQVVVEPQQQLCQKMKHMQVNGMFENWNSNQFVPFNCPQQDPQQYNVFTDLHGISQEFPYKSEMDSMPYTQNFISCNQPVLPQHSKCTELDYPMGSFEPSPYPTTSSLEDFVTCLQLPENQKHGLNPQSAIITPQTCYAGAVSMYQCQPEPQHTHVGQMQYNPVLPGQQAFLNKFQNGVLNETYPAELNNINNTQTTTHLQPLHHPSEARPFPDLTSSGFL
Retinoic acid receptor alpha (Homo sapiens), sequence (P10276 whole entry, looked up): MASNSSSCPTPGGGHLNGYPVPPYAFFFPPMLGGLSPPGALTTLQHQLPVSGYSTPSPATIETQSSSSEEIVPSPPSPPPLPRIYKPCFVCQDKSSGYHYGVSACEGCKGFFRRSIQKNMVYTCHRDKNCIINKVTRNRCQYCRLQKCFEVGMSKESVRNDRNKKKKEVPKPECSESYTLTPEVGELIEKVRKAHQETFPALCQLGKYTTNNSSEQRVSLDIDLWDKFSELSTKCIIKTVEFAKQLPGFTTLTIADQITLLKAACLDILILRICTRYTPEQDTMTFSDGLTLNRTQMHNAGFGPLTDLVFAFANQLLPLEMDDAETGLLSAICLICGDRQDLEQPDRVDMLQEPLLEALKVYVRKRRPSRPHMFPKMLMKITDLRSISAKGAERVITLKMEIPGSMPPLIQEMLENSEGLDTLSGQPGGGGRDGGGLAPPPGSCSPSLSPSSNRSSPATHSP

C#CC(C)N(C)C(=O)Nc1ccc(Cl)cc1 (configuration not stated)
not listed: [18]
inactive: all other assays above

CCCCOC(=O)CCCCCCCC(=O)OCCCC
not listed: [7] | [8] | [14]
inactive: all other assays above

C1CCOC1
not listed: [7] | [13] | [18]
inactive: all other assays above

CCCN(CCC)S(=O)(=O)c1ccc(C(=O)O)cc1
not listed: [13]
inactive: all other assays above

CSc1c(Cl)c(Cl)c(Cl)c(Cl)c1Cl
active: [2] 26.3 µM | [3] 32 µM | [9] 26 µM | [17] 185 µM
inactive: all other assays above

CC=CC=CCOC(=O)C(C)C
active: [3] 130 µM | [5] 100 µM
inactive: all other assays above

OCCc1ccccc1
not listed: [5] | [16]
inactive: all other assays above

CCCCCCCCSCCO
active: [1] 100 µM | [2] 100 µM | [3] 148 µM
inactive: all other assays above

CCOC(=O)C(C#N)=C(c1ccccc1)c1ccccc1
active: [3] 29.6 µM | [5] 178 µM | [7] 125 µM | [11] 20 µM
inactive: all other assays above
